Screening results: PubChem, several laboratories
Only some compounds are listed: those with a hit (about 3.1% of all), similar ones and a draw of the others.
LGR2 inh: inhibitors of bursicon-induced Drosophila LGR2 receptor cAMP signaling; HEK293 LGR2, CRE-luciferase, bursicon-stimulated, 4 h; inhibition, % at 9.99 µM; 380,000 tested, 0.35% active; AID 720647;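 active = drop in luminescence signal, shown as inhibition above about 50% in the replicate tests, limit read from the data, passing the limit was not always enough; inconclusive = probably only some replicates passing the limit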;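 note: agonist challenge used bursicon conditioned medium at about half maximal strength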
LMP1 NFkB inh: inhibitors of Epstein-Barr LMP1-induced NF-kappaB reporter; LMP1-induced NF-kappaB luciferase reporter cells, luminescence; inhibition, % at 12.5 µM; 350,000 tested, 0.69% active; AID 504558; in the data active = inhibition above about 41%; inconclusive = no clear call, values can overlap the other calls
TWEAK-Fn14 inh: inhibitors of TWEAK-Fn14 interaction signaling; TWEAK-stimulated Fn14 reporter cells, luciferase luminescence, 8 h; inhibition, % at 10 µM; 360,000 tested, 2% active; in the data active = inhibition above about 50%
TROY signal inh: TROY signaling inhibition; inhibition, % at 10 µM; Q293 LMP1-TROYcd NF-kB luciferase reporter, 4 h; 360,000 tested, 0.98% active; AID 1347056;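 active = compounds whose plate-normalised and pattern-corrected inhibition of the luciferase reporter signal at the single screening dose is 50% or more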
PAX8 reporter: inhibitors of PAX8 transcriptional activity in RMG-I cells; RMG-I TPO-luciferase reporter, SteadyGlo, 24 h; inhibition, % at 12.6 µM; 360,000 tested, 1.2% active; AID 652154;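 active = mean replicate inhibition at least 60% with every replicate also reaching 60%; inconclusive = only one of the two criteria is met; inactive = mean below 60% and not all replicates reaching 60%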;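 note: luciferase light reporting Pax8 driven TPO promoter activity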
EWS-Fli inh: inhibitors of EWS/Fli oncoprotein transcriptional activity; 350,000 tested, 0.67% active; inhibition, % at 12.6 µM; AID 651661; A673 NR0B1-luciferase reporter, viability-normalised;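 active = mean inhibition of at least 50% after viability correction, with every replicate also passing that limit; inconclusive = mean reaches 50% but only one of two replicates passes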;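 note: firefly luciferase signal divided by Alamar Blue viability fluorescence both relative to DMSO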
Hits are given with their value; n = inactive; u = inconclusive; x = no result shown; ! = repeats disagree.

SMILES	LGR2 inh	LMP1 NFkB inh	TWEAK-Fn14 inh	TROY signal inh	PAX8 reporter	EWS-Fli inh
O=C(C[C@H]1C[C@H]2c3cc(NC(=O)Nc4ccc(F)cc4)ccc3O[C@H]2[C@H](CO)O1)NC1CCCC1	n	x	x	x	n	n
CCCN(C)C[C@H]1Oc2cc(-c3ccccc3OC)ccc2S(=O)(=O)N([C@H](C)CO)C[C@H]1C	n	x	x	x	x	n
O=C(OCn1ncc(Br)c(Br)c1=O)c1ccc(F)cc1	x	u	102	83	x	x
O=C(c1cccc(N2CCCC2=O)c1)N1CCN(c2ccccc2)CC1	x	n	n	76	x	x
O=C(Nc1nc(-c2nc3ccccc3s2)cs1)c1ccc(S(=O)(=O)N2CCOCC2)cc1	u	n	78	64	x	x
O=C1OCCC1Sc1nnc(-c2ccccc2)o1 (stereo not drawn)	x	n	n	n	x	x
CO[C@@H]1CN(C)C(=O)c2cc(NC(=O)C3CCCC3)ccc2OC[C@H](C)N(CC2CC2)C[C@H]1C	n	x	x	x	n	n
COc1cccc(C#Cc2cnc3c(c2)C(=O)N([C@H](C)CO)C[C@@H](C)[C@H](CN(C)C)O3)c1	n	x	x	x	n	n
Cc1cc(C)c2c(N)c(C(=O)Nc3ncc(C)s3)sc2n1	x	76.5	79.0	n	103.6	x
CC(C)(C)C1CCC(OC(=O)c2cncc(Br)c2)CC1 (stereo not drawn)	n	n	74.3	70.6	n	n
COc1ccc(NC(=O)N(C)C[C@@H]2Oc3ccc(NC(=O)Cc4ccccc4)cc3C(=O)N([C@H](C)CO)C[C@H]2C)cc1	n	x	x	x	n	n
C[C@H](O)C#Cc1ccc2c(c1)O[C@@H](CN(C)Cc1ccc(-c3ccccc3)cc1)[C@@H](C)CN([C@H](C)CO)S2(=O)=O	n	x	x	x	94	n
Cc1ccc2oc(C(F)(F)C(F)F)cc(=O)c2c1	n	n	n	n	n	n
CN1CCN(c2ncnc3c2cnn3-c2ccc(Cl)cc2)CC1	n	n	76	80	n	n
COc1cccc(C(=O)Nc2nc(-c3ccc(S(=O)(=O)N4CCOCC4)cc3)cs2)c1	x	n	70	64	x	x
Cc1noc2ncnc(Sc3ccc(Cl)cc3)c12	x	n	65	n	x	x
Nc1ncnc2c1c(-c1ccc(Oc3ccccc3)cc1)cn2C1CCCC1	x	47	n	n	n	n
Cc1cc(C)n2c(=O)c3ccc(Cl)cc3nc2c1C#N	n	n	n	n	n	n
CC(=O)c1c(C)[nH]c(C(=O)Nc2ccc(N3CCCCCC3)cc2)c1C	n	n	72.3	n	n	n
O=C(c1cccc(F)c1)N1CCN(c2cccc(Cl)c2)CC1	x	45	n	n	n	x
COc1ccc(S(=O)(=O)Nc2ccc3c(c2)C(=O)N([C@H](C)CO)C[C@H](C)[C@@H](CN(C)S(=O)(=O)c2ccc(F)cc2)OCCCC[C@H](C)O3)cc1	n	x	x	x	76	n
CCc1ccc2c(c1)C(=O)c1ccccc1C2=O	x	n	n	n	n	n
CC(C)(C)[S@](=O)N1Cc2cc(C(=O)N3CCOCC3)nc(-c3cccc(Br)c3)c2[C@@H]1CCO	n	x	x	x	n	n
O=C(COC(=O)c1cccnc1Cl)NCC1CCCO1 (stereo not drawn)	n	n	n	n	n	n
CC(=O)/C(=N/Nc1ccc(C)cc1)Sc1nnc(CCc2ccccc2)n1-c1ccccc1	n	n	n	n	n	n
C[C@@H]1CN([C@H](C)CO)C(=O)c2cc(NC(=O)CCC(F)(F)F)ccc2O[C@@H](C)CCCCO[C@H]1CN(C)S(=O)(=O)c1cn(C)cn1	n	x	x	x	n	n
CC(C)Cn1c([N+](=O)[O-])nc2c1c(=O)[nH]c(=O)n2C	n	n	n	n	78	n
CS(=O)(=O)N(CCc1ccccc1)CC(=O)NCc1ccco1	x	n	82	x	x	x
N#C/C(=C/c1ccc(Sc2nc3ccccc3[nH]2)o1)c1cccc(F)c1	n	n	n	55	x	x
COC(=O)CNc1nc(C2CC2)nc2c1nnn2Cc1ccccc1Cl	x	n	n	n	x	x
